# USP2a inh: USP2a (human) protease inhibition; 330,000 tested, 0.01% active; Potency, µM (top dose mostly 38.3 µM), for inactives: top-dose activity change, negative = inhibition, actives largely listed as inhibitors; O75604; AID 463254; USP2 core, Ub-CHOP2 coupled fluorogenic reporter, 485/531;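 also: potency is read from the fitted curve at half-maximal effect; plate controls were DMSO wells for no effect and full inhibition by NEM control for full effect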
#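 USP2 core (10nM final) preincubated 30min RT with compound in 20mM Tris-HCl pH 8.0, 2mM CaCl2, 2mM beta-mercaptoethanol, 0.05% CHAPS; 25nM Ub-CHOP2 plus 25nM reporter substrate added, fluorescence (Ex485/Em531) read after 60min.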
# Eya2 phos inh: blocks the phosphatase activity of human Eya2; recombinant Eya2, OMFP fluorescence dephosphorylation (OMFP is methylfluorescein phosphate); Potency, µM (top dose mostly 76.9 µM), inactives show at the top dose activity, negative = inhibition, actives largely listed as inhibitors; 330,000 tested, 0.006% active; AID 488837; also: potency is read from the fitted curve at half-maximal effect; % is scaled to controls: 0 for no effect and ±100 for the full control effect
# Target sequence (O00167 whole entry, looked up): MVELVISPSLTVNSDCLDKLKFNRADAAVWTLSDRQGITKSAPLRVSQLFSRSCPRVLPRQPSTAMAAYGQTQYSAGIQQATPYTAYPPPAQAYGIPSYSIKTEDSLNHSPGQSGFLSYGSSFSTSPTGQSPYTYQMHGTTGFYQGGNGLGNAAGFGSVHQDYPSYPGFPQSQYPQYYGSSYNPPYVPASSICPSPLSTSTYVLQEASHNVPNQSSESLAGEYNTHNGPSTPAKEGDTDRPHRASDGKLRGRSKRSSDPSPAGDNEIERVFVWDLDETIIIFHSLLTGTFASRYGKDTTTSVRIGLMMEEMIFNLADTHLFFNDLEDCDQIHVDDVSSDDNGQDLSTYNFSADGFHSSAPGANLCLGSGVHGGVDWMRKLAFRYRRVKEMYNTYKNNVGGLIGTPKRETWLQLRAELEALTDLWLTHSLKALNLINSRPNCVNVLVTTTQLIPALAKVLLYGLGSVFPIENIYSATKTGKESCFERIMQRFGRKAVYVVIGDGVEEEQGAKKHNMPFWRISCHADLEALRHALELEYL
#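 Eya2 (0.2 uM) preincubated 10 min at ambient with compound, then OMFP substrate added at 50 uM; 10 min reaction in 50 mM HEPES pH 7.5, 50 mM NaCl, 5 uM MgCl2, 0.05% BSA, 1 mM DTT. Fluorescence read at Ex 485/Em 525 nm.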
# GALK inhibitor: inhibitors of human galactokinase; P51570; Purified GALK, Kinase-Glo residual ATP luminescence; Potency, µM (doses to about 57.5 µM), inactives show at the top dose activity change, negative = inhibition, actives largely listed as inhibitors; 270,000 tested, 0.007% active; AID 1868; also: potency is read from the fitted curve at half-maximal effect; % is scaled to controls: 0 for no effect and ±100 for the full control effect
#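 5 nM enzyme, 35 uM ATP, 100 uM galactose, 20 mM HEPES pH8.0, 5 mM MgCl2; 1 h RT; residual ATP by Kinase-Glo Plus luminescence, qHTS format.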
# D1 antag: blocks dopamine activation of the human D1 receptor. P21728. HEK293 TREx D1 cells, calcium flux, dopamine EC80; hits give low values. activity change, negative = inhibition, % at 10 µM. 360,000 tested, 3.2% active. AID 504652; in the data active = activity change below about -30%; also: % is scaled to controls: 0 for no effect and ±100 for the full control effect
#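 Tetracycline-induced HEK293 T-REx cells with force-coupled D1 receptor were loaded with a no-wash calcium dye. Compound was added after a 10 s baseline and read kinetically for 180 s; EC80 dopamine was then added and calcium flux followed another 180 s.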
# D1 ag: activates the human D1 dopamine receptor; activation, % at 2 µM; P21728; AID 504660; HEK293 T-REx D1 cells, calcium flux, agonist mode; 360,000 tested, 1% active; in the data active = activation above about 30%; also: 0% is about no effect
#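 Inducible HEK293 T-REx D1 cells, force-coupled to calcium signalling, were plated at 4000 cells/well with tetracycline and held overnight at 30 C. After no-wash calcium dye loading, compound-evoked calcium rise over 180 s flagged agonists.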
# D1 PAM: potentiators of human D1 dopamine receptor | P21728 | HEK293 TREx D1 cells, calcium flux, dopamine EC20 potentiation | potentiation, % at 10 µM | 360,000 tested, 0.036% active; in the data active = potentiation above about 30%; also: 0% is about no effect
# Active calls of the source: *; u = inconclusive; x = no result shown; ! = not confirmed by another sample. Hits are enriched below; roughly 3.9% of the tested compounds scored in any of these assays. Unless noted, calls follow the shape of the dose curve; as a rule, active = well fitted inhibition curve with a large enough effect; inconclusive = small, poorly fitted or top-dose-only effect, or effect the other way; inactive = flat fitted curve, though single readings scatter.
SMILES,USP2a inh,Eya2 phos inh,GALK inhibitor,D1 antag,D1 ag,D1 PAM
CCOc1ccc(CNC(=O)C2CCCN(S(=O)(=O)c3ccc4c(ccn4C)c3)C2)cc1 (configuration not stated),x,x,x,-20.1,3.7,-2.8
COc1ccc(C(CCNCc2ccc(N(C)C)cc2)C(C)C)cc1 (configuration not stated),-2.3%,-9.2%,x,3.7,25.6,7.7
C=CCc1cc(Cl)ccc1OCCNCCN1CCOCC1,2.0%,-8.6%,9.4%,-87.1*,11.6,-6.8
Cc1ccc(S(=O)(=O)N2CCCC2C(=O)OCc2nc3ccccc3s2)cc1 (configuration not stated),-1.6%,1.6%,-0.4%,0.8,44.8*,-2.5
Cn1cnnc1SCC(=O)Nc1ccccc1F,1.2%,-20.0%,-0.3%,1.3,3.0,-2.0
O=C1C(=O)N(C2CCN(C(=O)c3ccccc3Cl)CC2)CCN1Cc1ccc(F)cc1,x,x,x,8.2,2.5,-2.8
CN1CCN(c2cc(N3CCc4ccccc4C3)c(F)cc2[N+](=O)[O-])CC1,-1.1%,-2.8%,3.2%,-54.0*,8.1,-16.9
CC(=O)c1cn(CCOc2ccccc2C)c2ccccc12,1.8%,5.7%,5.1%,-38.0*,17.7,-7.3
COc1ccc(COC(=O)c2ccc(Cl)c(S(=O)(=O)N3CC(C)OC(C)C3)c2)cc1 (configuration not stated),-1.3%,-11.4%,x,1.4,13.2,-0.1
Cc1ccc(Sc2c(C)nn(C(=O)COc3ccccc3)c2C)cc1,x,x,x,-9.7,20.7,-2.8
Clc1ccc(Nc2ccc(Cl)nn2)cc1,5.0%,0.0%,-1.3%,-26.0,-0.5,-1.6
Cc1ccc(-n2ncc(C(=O)NC3CCCCC3)c2C2CCN(C(=O)OC(C)(C)C)CC2)cc1,x,x,x,2.9,0.7,4.5
CC(C)OC(=O)CSc1nnc(-c2cnccn2)n1C,2.2%,0.4%,-2.6%,-34.8*,1.4,-1.9
COc1ccc(-c2cn3c(n2)sc2cc(C(=O)NCCc4ccc(OC)cc4OC)ccc23)cc1,x,x,x,8.6,-0.5,-1.0
Cc1ccccc1OCc1nc2ccccc2c(=O)n1/N=C/c1cccc([N+](=O)[O-])c1,-2.2%,2.2%,5.1%,-32.0*,3.0,-4.0
Cc1ccc(Cn2c(=O)n(Cc3ccc(Cl)cc3)c(=O)c3cccnc32)cc1,x,x,x,0.0,0.9,-1.9
CC(=O)Nc1ccc(Sc2ncccc2C(=O)Nc2ccc(F)cc2)cn1,-0.8%,11.9%,-2.2%,3.0,98.6*,1.6
Cc1ccn2c(=O)c(NC(=O)c3cccc([N+](=O)[O-])c3C)c(C)nc2c1,x,x,x,-3.2,1.2,3.0
Cc1cc(OCCOCCNCc2ccccc2)ccc1C(C)C,4.1%,-4.9%,0.8%,-7.5,63.0*,-2.9
COc1ccccc1N1CCN(CCCNC(=O)c2nnc(Cc3ccc(F)cc3Cl)o2)CC1,x,x,x,-39.5*,5.1,-5.3
CN(C(=O)c1ccccc1OCc1ccc(Cl)cc1)c1ccccc1,1.7%,-2.6%,-2.6%,-5.3,4.2,-2.0
CN1/C(=C\C=C2/C(=O)Oc3ccccc3C2=O)C(C)(C)c2ccccc21,u,u,1.0%,89.1,544.8*,20.4
Cn1cc(CCNC(=O)C2CCC(=O)N(CCc3ccc(Cl)cc3)C2)cn1 (configuration not stated),2.7%,-7.0%,0.2%,-51.9*,0.3,-18.2
Cc1cc(N2CCN(C)CC2)ccc1NC(=O)c1ccc(-c2ccc(Cl)cc2)o1,0.3%,-5.2%,x,-61.9*,16.2,-4.3
CCN(CC)S(=O)(=O)c1ccc(NC(=O)c2ccc(N(C)S(C)(=O)=O)cc2)cc1,-1.9%,-1.1%,-0.1%,-35.9*,8.2,-12.1
SMILES,USP2a inh,Eya2 phos inh,GALK inhibitor,D1 antag,D1 ag,D1 PAM
CCn1cc(NC(=O)Nc2ccccc2C(=O)OC)c(C(N)=O)n1,-0.2%,-4.5%,-2.4%,1.5,3.3,0.3
O=C(Nc1ccncc1)c1ccc(Cl)c(S(=O)(=O)N2CCCCC2)c1,-0.1%,0.8%,x,-38.6*,18.0,-8.5
CSc1cccc(NC(=O)N2CCN(C)CC2)c1,9.5%,-16.7%,-3.1%,-1.9,2.2,-1.4
O=C(C1CCN(S(=O)(=O)c2cccc3nonc23)CC1)N1CCN(c2ccccc2F)CC1,x,x,x,-36.7*,-0.6,-2.5
Clc1cccc(/C=N/N2CCN(Cc3ccccc3)CC2)c1,1.6%,-0.4%,5.4%,-32.5*,4.8,-2.8
CC(=O)CSc1nc(N(C)C)nc(N(C)C)n1,1.4%,-4.4%,-3.3%,x,-2.0,-4.5
Cc1ccc(C(=O)Nc2ccc(C(=O)O)cc2)cc1S(=O)(=O)N1CCC(C)CC1,x,x,x,11.6,0.2,0.3
COc1cc(-c2cc(-c3nnco3)c3ccccc3n2)cc(OC)c1OC,-1.9%,-1.5%,0.0%,-96.3*,0.9,-10.2
COc1ccc(Nc2c(C)cccc2C)cc1,4.1%,3.3%,-5.8%,-38.4*,2.6,-17.3
O=C(NCCOC(=O)c1ccncc1)c1ccccc1,0.6%,1.1%,5.4%,3.3,4.4,-4.5
CCOC(=O)Cn1c(S(=O)(=O)Cc2cccc(F)c2)nc(-c2ccccc2)c1-c1ccccc1,-5.1%,-20.1%,-0.7%,-38.3*,16.5,-5.0
CCOc1ccccc1Nc1nnc(-c2cc3cc(OC)ccc3oc2=O)s1,x,x,x,-15.4,56.4*,-2.6
CC1CCCCN1CCCNC(=O)c1cc(Sc2cccc(Cl)c2)nc2ccccc12 (configuration not stated),x,x,x,-41.9*,19.1,-1.1
CCc1ccc(C(=O)NC(Cc2c[nH]c3ccccc23)C(=O)OCC(=O)c2ccc(Br)cc2)cc1 (configuration not stated),x,x,x,-6.3,2.6,-4.7
COc1ccccc1N1CCN(C(=O)c2ccc3[nH]c4c(c3c2)CC(C)CC4)CC1 (configuration not stated),-10.0%,-1.1%,0.9%,-57.4*,0.1,-2.6
COCCn1c(C)cc(O)c(C(c2ccccc2)N2CCN(c3ccc(F)cc3)CC2)c1=O (configuration not stated),x,x,x,15.4,1.8,-3.6
Cc1cccc(-n2nnnc2SCc2csc(-c3ccccc3)n2)c1,-12.4%,-2.9%,-0.8%,-26.4,42.1*,-1.8
O=C(NCCN1CCOCC1)c1cc(-c2ccc(Cl)cc2Cl)on1,-0.6%,12.1%,16.6%,-34.4*,1.1,6.5
COc1ccc(-c2nc(CNC(=O)NC3CCCCC3)c(C)o2)cc1,x,x,x,-8.3,5.4,0.6

# Source: PubChem
